# Assay results published in PubChem BioAssay (Tox21).
# Results filed as inconclusive are left out. Unmarked numbers belong to inactive results. Calls come from the whole dose curve.
# Assay: qHTS assay to identify small molecule agonists of the NFkB signaling pathway - cell viability counter screen (AID 1159515); note: nearly all actives have a fitted effect of over 55% in size
# Details: NFkB-bla ME-180 viability, CellTiter-Glo luminescence, 5 h; series mostly up to 61 µM; activity, negative = cytotoxic: at the top concentration
# Description: National Center for Advancing Translational Sciences [NCATS]
# NIH Chemical Genomics Center [NCGC]
# U.S. Environmental Protection Agency [EPA]
# National Institutes of Environmental Health Sciences [NIEHS]
# National Toxicology Program [NTP]
# U.S. Food and Drug Administration [FDA]
# Transcription factors and their stimulated target gene expression play pivotal roles across many cellular processes including responses to environmental stimuli. Proper regulation of associated pathways is critical to maintain cell health and function. Constitutive activation of transcription factor pathways has been implicated in tumors as it may block cellular functions such as apoptosis and lead to invasion and metastasis. One important transcription factor that stimulates gene expression in response to cytokines, UV radiation, and other stimuli is nuclear factor-kappa B (NFkB). To measure activation of the NFkB pathway, the CellSensor NFkB-bla ME-180 cell line (Life Technologies, Carlsbad, CA) that stably expresses beta-lactamase reporter gene under the regulation of a NF-kB response element was used. This assay allows measurement of the NFkB pathway activity induced by compounds in a ME-180 cell line. This system quantitates NF-kB activity using a FRET-based assay system where beta-lactamase expression disrupts FRET, allowing for fluorescent measurement of activity. This cell line has been used to screen the Tox21 10K compound library and to identify compounds that induce the NFkB pathway activity. The cytotoxicity of the Tox21 compound library against the NFkB-bla ME-180 cell line was tested in parallel by measuring cell viability using the CellTiter-Glo assay in the same wells.
# Tox21 Assay Protocol Summary:
# NFkB-bla ME-180 cells were dispensed at 2,000 cells/6 uL of assay medium per well into black wall/clear-bottom 1536-well plates using a Multidrop Combi (ThermoFisher Scientific, Waltham, MA) dispenser. After the assay plates were incubated at 37 C and 5% CO2 for an overnight, 23 nL of compounds dissolved in DMSO, positive controls or DMSO only was transferred to the assay plate by a Pintool station (Kalypsys, San Diego, CA). The assay plates were incubated at 37 C and 5% CO2 for 5 hr. One uL of LiveBLAzer B/G FRET substrate (Life Technologies) was added using a Flying Reagent Dispenser (Aurora Discovery, San Diego, CA) and the plates were incubated at room temperature for 1.5 hr. Fluorescence intensity (405 nm excitation, 460 nm and 530 nm emissions) was measured using an Envision plate reader (PerkinElmer, Shelton, CT). For cytotoxicity, 3 ul/well of CellTiter-Glo reagent was added into the assay plates using an FRD. After 30 min incubation at room temperature, the luminescence intensity was measured using a ViewLux plate reader (PerkinElmer).
# % is set by controls: 0 for no effect and ±100 for the full control effect.
row,SMILES,"activity, negative = cytotoxic"
1,C=C(C)C(=O)OC,3.01%
2,CCCCOC(=O)[C@@H](C)Oc1ccc(Oc2ccc(C(F)(F)F)cn2)cc1,0.959% [at 78.8 µM]
3,CCCCCCCCCCCCCCCCCCN(C)C,-13.2%
4,Nc1ccnc(=O)[nH]1,5.82%
5,CCCCC(CC)CNC(=O)CC(C)OC(=O)CCC(=O)O (stereo not given),3.94%
6,Nc1nc(=O)n([C@@H]2O[C@H](CO)[C@@H](O)[C@@H]2F)cc1I,0.622%
7,Cc1ccc2c(c1)c1c3n2CCNC3CCC1 (stereo not given),-9.34%
8,Cc1ccccc1C(=O)N1CC/C(=N\OS(=O)(=O)O)c2ccc(Cl)cc21,8.34%
9,CC(C)CCCC(C)CC=O (stereo not given),-9.33%
10,CCN(CC)C(=O)C1CN2CCc3cc(OC)c(OC)cc3C2CC1OC(C)=O (stereo not given),-0.0833%
11,CC(C)(C)NCCO,0.0548%
12,O=S(=O)(O)SSS(=O)(=O)O,-1.05%
13,COc1ccc(N=Nc2cc(C)c(N=Nc3ccc(S(=O)(=O)O)cc3)cc2OC)cc1,-0.155%
14,CNC(=O)NC,7.24% [at 78.8 µM]
15,C=CCOc1c(Br)cc(C(C)(C)c2cc(Br)c(OCC=C)c(Br)c2)cc1Br,-6.56%
16,CN(C)CCCNCCC#N,0.446%
17,CCCCC(CC)C(=O)OC(C)C (stereo not given),0.0862%
18,O=C(COCCOCCOCC(=O)Nc1c(I)cc(I)c(C(=O)O)c1I)Nc1c(I)cc(I)c(C(=O)O)c1I,2.12%
19,O=C1NC2NC(=O)NC2N1 (stereo not given),-3.11%
20,CCCCCCCCOC(C)=O,7.53%

row,SMILES,"activity, negative = cytotoxic"
1,CO[Si](CCCCl)(OC)OC,-2.95%
2,C=C(C)C(=O)OCCCCCCOC(=O)C(=C)C,0.968%
3,CN[C@@H]1[C@H](O)[C@H](NC)[C@H]2O[C@@]3(O)C(=O)C[C@@H](C)O[C@H]3O[C@@H]2[C@H]1O,10.6%
4,F[Si-2](F)(F)(F)(F)F,6.09%
5,O=c1[nH]c(=O)c2[nH]c(=O)[nH]c2[nH]1,1.31% [at 6.95 µM]
6,O=CO,-18.4% [at 6.95 µM]
7,O=C(O)c1ccccc1C(=O)Nc1ccc(S(=O)(=O)Nc2nccs2)cc1,0.176%
8,OC[C@@H](O)[C@H](O)[C@@H](O)[C@@H](O)CO,-11.8%
9,O=C(/C=C/c1ccccc1)NCCO,-9.01%
10,CCCCOC(=O)C(=O)OCCCC,-12.6%
11,Cc1nc2n(c(=O)c1CCN1CCC(C(=O)c3ccc(F)cc3)CC1)CCS2,8.14%
12,CN[C@@H]1[C@@H](O)[C@@H](O[C@@H]2[C@H](O)[C@H](O[C@H]3OC(CN)=CC[C@H]3N)[C@@H](N)C[C@H]2N)OCC1(C)O (stereo not given in full),1.1%
13,CCOC(=O)CC#N,0.511%
14,CCCCCCCCCCCCCCCC(=O)NCCO,9.76%
15,CCCCCC1CCCC(=O)O1 (stereo not given),-6.72%
16,CC(=O)/C=C/c1ccco1,18.9% [at 78.8 µM]
17,NS(=O)(=O)c1ccc(Cl)c(S(N)(=O)=O)c1,2.36%
18,CCNC(=O)/C=C/c1cccc(Br)c1,-6.49%
19,CC1=CC[C@H](CC=O)C1(C)C,-5.33%
20,CC(C)=CC(C)(C)C,6.18%
